Data as given in PubChem BioAssay AID652097 (National Center for Advancing Translational Sciences (NCATS), 2013).
Calls of active or inactive are those of the source.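 The calls were made as follows: active = microscopy shows reduced glucosylceramide buildup in Gaucher patient macrophages after treatment; inactive = no reduction in glucosylceramide buildup seen.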

experiment: Extended Characterization of Activators of N370S glucocerebrosidase as a Potential Chaperone Treatment of Gaucher Disease: GC accumulation; settings: N370S Gaucher macrophages, immunofluorescence microscopy
From the text: Glucocerebrosidase (GCase) catalyzes the hydrolysis of beta-glucocerebroside (GC) to glucose and ceramide in lysosomes. Mutations in the glucocerebrosidase gene result in Gaucher disease, an autosomal recessive lysosomal storage disorder. Many of the mutations encountered in patients with Gaucher disease are missense alterations that may cause misfolding, decreased stability and/or mistrafficking of this lysosomal protein. […] These inhibitors include iminosugar analogs and other inhibitors that were discovered as part of previous work. However, the enhancement of enzyme activity by the chaperone action of an enzyme inhibitor must be balanced against the direct inhibition of the enzyme. […] In this extended characterization of our probe, we have further characterized the activity of probes in relevant models of Gaucher disease. This assay attempts to quantitate translocated glucocerebrosidase protein in patient-derived macrophages following extended compound incubation. NIH Chemical Genomics Center [NCGC] NIH Molecular Libraries Probe Production Centers Network [MLPCN] MLPCN Grant: MH086442 Assay Submitter (PI): Ellen Sidransky, NHGRI
Macrophages derived from N370S/N370S Gaucher patients and a control were seeded in Lab-Tek 4 chamber slides (Fisher Scientific, Pittsburgh, PA). After compound treatment, cells were fixed in 3% paraformaldehyde. […]

| Compound | outcome |
| --- | --- |
| C#Cc1ccc(NC(=O)c2cnn3c(C)cc(C)nc23)cc1 | active; decreased |
